In the library only some 1.2% were active in any assay of this set; here they are far more common.
TSHR antagonist: antagonists of human thyroid stimulating hormone receptor; P16473; TSHR-expressing cells, TSH-stimulated cAMP HTRF, 2 h; hits give low values; activity change, negative = inhibition, % at 11.5 µM; 330,000 tested, 0.2% active; AID 504810;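 active means activity change below a set negative limit, meaning inhibition stronger than a set level, cut at about -70% in these data; inconclusive means activity change between two set negative limits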
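TSHR-expressing cells, 200/well, pre-treated with compound, then stimulated with EC80 TSH (4nM final) for 2 hours at 37 deg C. cAMP measured by competitive HTRF: anti-cAMP cryptate antibody in lysis buffer plus cAMP-d2, read after 30 minutes at room temperature.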
PTAP TSG101 blk: blocks PTAP/TSG101 interaction to inhibit HIV-1 budding; 340,000 tested, under 10 active; AID 493005; Potency, µM (series often up to 115 µM), actives largely listed as inhibitors; Fluorescence polarization, FITC-PTAP peptide / Tsg101 binding; active means well fitted inhibition curve with a large enough effect in the main read-out, with a control signal flat, not every such curve was filed as active; inconclusive means small, poorly fitted or top-dose-only effect, or effect the other way, or a change in a side signal; inactive means no such curve, though single readings can be large or run the other way
Target sequence (Q99816 whole entry, looked up): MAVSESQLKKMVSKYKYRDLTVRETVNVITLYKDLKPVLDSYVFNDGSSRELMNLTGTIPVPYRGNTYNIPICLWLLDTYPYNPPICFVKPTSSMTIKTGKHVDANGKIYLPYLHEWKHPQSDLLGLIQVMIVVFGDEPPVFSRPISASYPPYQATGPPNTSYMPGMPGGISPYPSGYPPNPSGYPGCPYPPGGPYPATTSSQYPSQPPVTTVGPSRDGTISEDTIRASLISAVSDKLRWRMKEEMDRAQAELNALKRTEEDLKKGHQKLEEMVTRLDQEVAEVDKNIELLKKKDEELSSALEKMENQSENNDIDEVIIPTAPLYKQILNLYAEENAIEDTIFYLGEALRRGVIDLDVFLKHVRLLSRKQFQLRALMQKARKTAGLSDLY
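FP read-out: FITC-PTAP peptide, 50 nM final, binding Tsg101 binding domain, 10 uM final; 20 min, r.t.; 10 mM HEPES pH 7.5, 0.15 M NaCl, 0.01% Tween 20, 3 mM EDTA, 0.1 mM TCEP.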
Anesthetic bind: binds horse apoferritin like a general anesthetic. P02791. apoferritin/1-aminoanthracene competitive binding, fluorescence. Potency, µM (series often up to 77.5 µM), actives largely listed as inhibitors. 350,000 tested, 0.074% active; further: nearly all actives have a fitted effect of over 20% in size
Target sequence (P02791 2-175 limits assumed): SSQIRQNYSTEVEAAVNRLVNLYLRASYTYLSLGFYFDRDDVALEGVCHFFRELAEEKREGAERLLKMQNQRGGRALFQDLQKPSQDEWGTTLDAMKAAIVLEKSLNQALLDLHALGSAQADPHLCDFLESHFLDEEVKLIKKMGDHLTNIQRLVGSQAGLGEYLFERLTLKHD
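Read-out: endpoint 1-AMA fluorescence, excitation 380 nm and emission 535 nm, after compounds sit 10 min at room temperature with 10 uM horse-spleen apoferritin in 50% saturated 1-AMA/PBS. Values come from four-parameter Hill fits.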
S-ASM inh: blocks human secretory acid sphingomyelinase. placental ASM, HMU-PC fluorogenic substrate, 60 min. Potency, µM (top dose mostly 57.5 µM), most hits filed as inhibitors. 340,000 tested, 0.006% active. AID 504937
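Steps: dispense placental human ASM, pin compound, wait 10 min at room temperature, add HMU-PC0 substrate at 9 uM final, incubate 60 min at 37 °C, add stop solution raising pH to 10, read fluorescence.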
BRCA1 expr up: activators of BRCA1 expression. MCF7-BRCA1-FFLuc reporter, luminescence, 48 h; response scale: scaled: vehicle 0%, 10 µM genistein 100%. Potency, µM (highest dose often 46.1 µM), most hits filed as activators. 380,000 tested, 1.1% active; further: nearly all actives have a fitted effect of over 80% in size
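MCF7 cells carrying a BRCA1-firefly luciferase reporter (2000 cells/well, phenol-red free MEM) were attached for 2 h at 37 °C, then given compounds for 48 h. Luminescence was read 15 min after luciferase reagent; activity normalized to genistein (10 microM) and DMSO.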
Numbers stand for hits; – = inactive; ? = inconclusive; · = no result shown. Unless noted, the call rests on the fitted dose curve; in most records, active means well fitted curve in the direction sought with a large enough effect; inconclusive means small, poorly fitted or top-dose-only effect, or another doubt; inactive means no such curve, though single readings can be large; an effect the other way counts as inactive or inconclusive.

SMILES	TSHR antagonist	PTAP TSG101 blk	Anesthetic bind	S-ASM inh	BRCA1 expr up
Fc1ccc(OCc2nc(-c3cccs3)no2)cc1	–	–	–	–	7.9µM
COc1cc(NS(=O)(=O)c2ccc3c(c2)CC(C)N3C(=O)C2CCC2)cc(OC)c1OC (stereo not given)	·	·	–	·	·
Cc1ccc(CC(=O)O/N=C(\N)c2ccccn2)cc1	–	–	–	–	?
CCOC(=O)C(=O)C1(C(=O)OCC)Oc2cc(OC)cc(OC)c2C(=O)C1c1ccccc1 (stereo not given)	·	·	–	·	·
Cn1c(SCc2ccc(F)cc2)nnc1-c1cnccn1	–	–	–	–	11µM
O=C(NCCCn1cccn1)c1cc(COc2ccccc2)on1	·	·	·	·	11.2µM
C=C(C)CNC(=O)c1ccc2nc(Cc3ccc(OC)cc3)oc2c1	–	–	?	–	10µM
Cc1ccc(OCc2cc(C(=O)N(C)CCc3ccccn3)no2)cc1C	–	–	?	–	8.91µM
O=C1CCCCCCC1Sc1ccccc1[N+](=O)[O-] (stereo not given)	–	–	7.94µM	–	–
CC(=O)Nc1ccc(/C=C/c2ccnc3ccccc23)cc1	·	·	·	·	–
COc1ccccc1NNC(=O)c1cc(C(C)(C)C)nn1Cc1ccccc1	–	–	–	–	10µM
Cn1ccsc1=NC(=O)c1cccc(OC(F)F)c1	–	–	–	–	8.91µM
Cc1ccc(-c2nc3cccc(C)n3c2Nc2ccc(F)cc2)o1	·	·	·	·	–
COc1cc(/C=N/n2c(C)n[nH]c2=S)ccc1OCc1ccc(F)cc1	–	–	?	–	5.6µM
Cn1ncc2c(Nc3ccc(Cl)c(Cl)c3)ncnc21	–	–	–	–	–
O=C(CSc1nnc(C2CCCCC2)o1)Nc1ccccc1Cl	–	–	?	–	10µM
Cn1cccc1C(=O)C(=O)Nc1ccc(F)c(F)c1	–	–	–	–	5.6µM
OC[C@H]1OC(O)[C@H](O)[C@@H](O)[C@@H]1O (stereo not given in full)	·	·	–	·	·
O=C(COc1ccc2ccccc2c1)N1CCN(c2ccccc2)CC1	–	–	·	–	–
CC(=O)c1ccc(-c2csc(N3CCC(C(N)=O)CC3)n2)cc1	–	·	·	·	·
CN(c1cnn(-c2ccccc2)c(=O)c1Cl)n1cccc1	–	–	–	–	11.2µM
Nn1c(SCc2c(F)cccc2F)nnc1-c1ccccn1	–	–	–	–	5.62µM
COCCCNCCCOc1ccc(C(C)(C)c2ccccc2)cc1	–	–	?	–	–
COc1ccc(CNc2ccccc2C(=O)NCc2ccccc2)cc1COc1ccc(NC(C)=O)cc1	·	·	·	·	–
Cc1ccc(NC(=O)CCc2nnc3ccc(NCc4ccco4)nn23)nc1	-96.4	–	–	–	–
SMILES	TSHR antagonist	PTAP TSG101 blk	Anesthetic bind	S-ASM inh	BRCA1 expr up
C/C(=N\NC(=O)c1nnn(-c2nonc2N)c1-c1ccc(Cl)c(Cl)c1)c1ccncc1	-87	–	–	–	–
Cn1c(CN2CCCC2)nc2cc(NC(=O)c3ccco3)ccc21	–	–	–	–	5.6µM
COC(=O)c1ccc(COc2ccc(/C=N/N3CCN(C)CC3)cc2)cc1	–	–	–	–	?
CC[C@H](C)[C@H](NC(=O)[C@@H](NC(=O)[C@@H](NC(=O)[C@H](CCC(=O)O)NC(=O)[C@H](CCC(=O)O)NC(=O)[C@H](CCC(=O)O)NC(=O)[C@H](C)NC(=O)[C@@H](N)CC(C)C)C(C)C)C(C)C)C(=O)N[C@@H](CCCNC(=N)N)C(=O)N[C@@H](CO)C(=O)N[C@@H](C)C(=O)N[C@@H](CC(N)=O)C(=O)N[C@@H](Cc1ccccc1)C(=O)N[C@H](C(=O)N[C@@H](CC(=O)O)C(=O)N[C@@H](CC(N)=O)C(=O)O)[C@@H](C)O	·	·	–	·	·
CC[C@H](C)[C@H](NC(=O)[C@H](CC(C)C)NC(=O)[C@@H](N)CO)C(=O)NCC(=O)N[C@@H](CCCCN)C(=O)N[C@H](C(=O)O)C(C)C	·	·	–	·	·
Cc1ccc(Nc2cc(C)nc(-c3ccccc3O)n2)cc1	–	–	–	–	–
CC(O)(c1ccccc1)[N+]1(CC(=O)c2ccccc2)C=CC=C1 (stereo not given)	·	·	·	·	–
COc1ccc(OC)c(/C=C2\C=Cc3ccccc32)c1	·	·	·	·	–
COc1ccc(-n2nc(C(=O)NCC(=O)N3CCN(c4ccccc4F)CC3)c3ccccc3c2=O)cc1OC	–	–	–	–	8.91µM
CCN(CCn1cccn1)C(=O)CCc1nnc(CCCc2ccccc2)o1	–	–	–	–	12.6µM
CN(C)CCCNc1cc(N2CCN(C)CC2)ncn1	·	·	·	·	–
CC(/C=N/NC(=O)Cc1cccs1)=C\c1ccccc1	–	–	–	–	?
C[n+]1cccc(Br)c1	·	·	·	·	–
Clc1ccc(/C=N/N2CCCCC2)cc1	–	–	–	–	–
CC(O)COCC1OC2OC3C(COCC(C)O)OC(OC4C(COCC(C)O)OC(OC5C(COCC(C)O)OC(OC6C(COCC(C)O)OC(OC7C(COCC(C)O)OC(OC8C(COCC(C)O)OC(OC1C(OCC(C)O)C2OCC(C)O)C(OCC(C)O)C8OCC(C)O)C(OCC(C)O)C7OCC(C)O)C(OCC(C)O)C6OCC(C)O)C(OCC(C)O)C5OCC(C)O)C(OCC(C)O)C4OCC(C)O)C(OCC(C)O)C3OCC(C)O (stereo not given)	·	·	·	·	–
O=C(Nc1ccc2c(c1)OCO2)N1CCN(c2ccccc2Cl)CC1	–	–	?	–	10µM
C(=N\n1cnnc1)/c1ccc(OCc2ccccc2)cc1	–	–	?	–	12.6µM
CCC(=O)C1CCCN(C(=O)c2ccc3nc(-c4cccc(OC)c4)oc3c2)C1 (stereo not given)	–	–	–	–	–
C=CCNc1nc(Nc2ccccc2F)nc(OCC)n1	–	–	–	–	10µM
CCN(C(=O)CSc1nc2ccccc2n1CC(=O)Nc1cccc(C#N)c1)c1ccccc1	·	·	–	·	·
Clc1ccc(C=NN2CCCCCC2)cc1	·	–	·	–	10µM
Cn1cccc1C(=O)C(=O)Nc1ccc(Cl)cc1	–	–	?	–	4.5µM
c1csc(CSc2nc3ccccc3s2)c1	–	–	?	–	7.9µM
CCc1ccc(-c2ccc(SCc3ccccn3)nn2)cc1	–	–	–	–	5µM
O=c1[nH]cccc1-c1nc2ccccc2[nH]1	–	–	–	–	8.91µM
SMILES	TSHR antagonist	PTAP TSG101 blk	Anesthetic bind	S-ASM inh	BRCA1 expr up
CS(=O)(=O)c1ccc2nc(NC(=O)c3cccc([N+](=O)[O-])c3)sc2c1	–	–	–	–	5.6µM
Cc1ccc(N=Nc2c(C)[nH]n(C(N)=S)c2=O)cc1C	–	–	–	–	–
Cc1ccc2c(c1)sc1nc(=O)n(-c3ccc(Cl)cc3)c(=O)n12	–	–	–	–	–
O=C1c2ccccc2NC(c2ccc(-c3cccs3)o2)N1O (stereo not given)	–	–	·	–	?
COc1cccc(/C=N/NC(=O)CSc2cccc3cccnc23)c1	–	–	–	–	–
O=C(Nc1cccc(-c2ccc(N3CCOCC3)nn2)c1)c1ccc(Cl)cc1	–	–	·	–	–
COc1ccc(-c2noc(Cc3cccs3)n2)cc1	–	–	–	–	13µM
O=C(Nc1nnc(C2CC2)s1)c1ccc(Cl)c(S(=O)(=O)N2CCc3ccccc3C2)c1	-90	–	–	–	–
COc1ccc2cc(C#N)c(SCC(=O)N3CCCC3)nc2c1	–	–	–	–	11µM

Assay outcomes (PubChem)
